Among the data in ChEMBL document CHEMBL1157539, “Thousands of chemical starting points for antimalarial lead identification” (Nature, 2010) are Inhibition values, retold here.

The structures appear in SMILES notation.

Holding throughout (type): functional
Assay [1] deals with Plasmodium falciparum. The assay can be described thus: GSK_TCMDC: Inhibition of Plasmodium falciparum 3D7 in whole red blood cells, using parasite LDH activity as an index of growth. Test compounds present at 2uM.
Assay [2] relates to Plasmodium falciparum. The assay can be described thus: GSK_TCMDC: Inhibition of Plasmodium falciparum Dd2 in whole red blood cells, using parasite LDH activity as an index of growth. Test compounds present at 2uM.
The subject of the next assay is HepG2. The experiment in a line: GSK_TCMDC: Percent inhibition of human HepG2 cell line. Test compounds present at 10uM.

In general, Inhibition refers to the percentage by which the read-out fell short of the control. A high value points to a strong effect. For `COC(=O)c1cccc(CNCc2cccc(-c3ccc(-c4nc5cc(C(F)(F)F)ccc5[nH]4)cc3)c2)c1.O=C(O)C(F)(F)F`, the Inhibition with Plasmodium falciparum [1] was 100%; in the assay on Plasmodium falciparum [2] it was 83%; in the assay with HepG2, 13%.
For `Cc1cccc2nc(-c3ccc(-c4ccc(NC(=O)c5cncn5C)cc4)s3)[nH]c12`, the Inhibition in the assay on Plasmodium falciparum [1] is listed as 100%; in the assay with Plasmodium falciparum [2], 30%; in the assay with HepG2 it was 49%.
On the same counts, the results for `Fc1ccc2[nH]c(-c3cccc(-c4ccc(CN5CCN(c6cnccn6)CC5)cc4)c3)nc2c1.O=C(O)C(F)(F)F` are 96%, 31% and 19%.
As for `FC(F)(F)c1ccc2[nH]c(-c3ccc(-c4cccc(CNCc5cnn(-c6ccccc6)n5)c4)cc3)nc2c1.O=C(O)C(F)(F)F`, the figures for the Inhibition in the assay on Plasmodium falciparum [1], with Plasmodium falciparum [2] and with HepG2 were 99%, 83% and 19%, respectively.
With `CCCCOc1ccc(-n2c(Nc3ccccc3)nc3cc(S(N)(=O)=O)ccc32)cc1`, the Inhibition stood at 90% in the assay on Plasmodium falciparum [1], 72% in the assay with Plasmodium falciparum [2] and 0% in the assay on HepG2.
On the same counts, the results for `CN1CCN(CC(=O)Nc2ccc(-c3cccc(-c4nc5cc(F)ccc5[nH]4)c3)cc2)CC1` are 100%, 100% and 18%.
On the same counts, the results for `COc1ccc(-c2nc(-c3ccc([N+](=O)[O-])cc3)no2)cc1OC` are 96%, 0% and 14%.
For the compound `CC1=C(C(=O)Nc2ccc(Cl)cc2)C(c2ccncc2)n2nc(C(F)(F)F)nc2N1` (stereo unspecified), the Inhibition in the assay on Plasmodium falciparum [1] was 87%; in the assay on Plasmodium falciparum [2], 49%; with HepG2, 25%.
For `COc1ccc(C=Cc2ccc(-c3c(C)[nH]c(C)c(Cl)c3=O)cc2)cc1OC` the same measures were 97%, 96% and 12%.
`CCCC(C)Nc1nc(C)cc(NCCC(=O)Nc2ccccc2)n1.O=C(O)C(F)(F)F` (stereo unspecified): the Inhibition in the assay with Plasmodium falciparum [1] is recorded as 96%; with Plasmodium falciparum [2] it was 11%; in the assay with HepG2, 12%.
On the same counts, the results for `CCCc1cc(OC)c(CC2c3cccc(O)c3CCN2C)cc1OC.Cl` (stereo unspecified) are 100%, 99% and 3%.
For `COc1ccc(CNc2ncnc3c2[nH]c2ccc(F)cc23)cc1` the same measures were 93%, 71% and 38%.
For `CC(=O)Nc1ccc(C(=O)Nc2cccc(-c3ccc(-c4nc5cc(F)ccc5[nH]4)cc3)c2)cn1` the same measures were 99%, 99% and 10%.
As to `NC1CCCN(Cc2cccc(-c3ccc(-c4nc5cc(C(F)(F)F)ccc5[nH]4)cc3)c2)C1.O=C(O)C(F)(F)F` (stereo unspecified), the Inhibition in the assay on Plasmodium falciparum [1] was 99%; with Plasmodium falciparum [2], 96%; with HepG2, 47%.
As for `Cl.Clc1ccc2c(N3CCN(CCN4CCN(c5ccnc6cc(Cl)ccc56)CC4)CC3)ccnc2c1`, the Inhibition turned out to be 99% in the assay with Plasmodium falciparum [1], 100% in the assay with Plasmodium falciparum [2] and 10% with HepG2.
On the same counts, the results for `CCC(=O)N[C@@H]1CN[C@@H](C#Cc2cc3c(Nc4ccc(OCc5cccc(F)c5)c(Cl)c4)ncnc3s2)C1` are 82%, 0% and 46%.
In the case of `c1cncc(CNc2ncc(-c3ccsc3)c(-c3nccs3)n2)c1`, the Inhibition in the assay with Plasmodium falciparum [1] is listed as 81%; in the assay on Plasmodium falciparum [2], 63%; with HepG2, 0%.
On the same counts, the results for `O=c1cc(NCCCNCc2cc(Cl)cc(Cl)c2OCc2ccc(Cl)cc2)[nH]c2ccccc12` are 98%, 53% and 6%.
On the same counts, the results for `CS(=O)(=O)CCNCc1cccc(-c2cc3nccc(Nc4ccc(Oc5ccccc5)cc4)c3cc2Cl)c1` are 100%, 82% and 2%.
For `COC(=O)c1cccc(NC(=O)NC2CCN(c3ccnc(Nc4ccc(F)cc4)n3)C2)c1` (stereo unspecified) the same measures were 100%, 83% and 5%.
On to `COc1cc(C)nc2ccc(NC(=O)c3cc([N+](=O)[O-])cc([N+](=O)[O-])c3)cc12.Cl`, for which the Inhibition in the assay with Plasmodium falciparum [1] was 100%; in the assay with Plasmodium falciparum [2] it was 94%; in the assay on HepG2, 0%.
For `CCOC(=O)CNC(=O)c1cc(=O)c2ccccc2o1` the same measures were 99%, 0% and 22%.
For `CN(CCO)Cc1ccc(-c2ccc(NS(=O)(=O)c3cccc4cccnc34)cc2)cc1.O=C(O)C(F)(F)F` the same measures were 99%, 84% and 28%.
On the same counts, the results for `CCOc1c(Br)cc(C)cc1CNCCCNc1nc2ccccc2[nH]1.Cl` are 93%, 5% and 24%.
Regarding `Cc1ccc(C2CCN(CCCCNC(=O)c3ccc(-c4ccc(C#N)cc4)cc3)CC2)c(O)c1`, the Inhibition worked out at 100% in the assay with Plasmodium falciparum [1], 90% in the assay with Plasmodium falciparum [2] and 45% in the assay on HepG2.
On the same counts, the results for `O=C(CNc1ccc(Cl)c(S(=O)(=O)N2CCCC2)c1)Nc1ccc(Br)cc1F` are 99%, 97% and 18%.
For the compound `Cc1ccc2nc(C)cc(N/N=C/c3cccc([N+](=O)[O-])c3)c2c1`, the Inhibition is recorded as 100% with Plasmodium falciparum [1], 99% with Plasmodium falciparum [2] and 0% in the assay on HepG2.
On the same counts, the results for `CCN(CC)CCN(Cc1ccc(-c2ccc(C(F)(F)F)cc2)cc1)C(=O)Cn1c(CCc2cccc(C#N)c2)nc(=O)c2ccccc21.O=C(O)C(O)C(O)C(=O)O` are 100%, 47% and 36%.
On the same counts, the results for `O=C(Nc1ccc2c(c1)CN(Cc1ccc(N3CCCC3)o1)CCC2)c1cncs1.O=CO` are 84%, 37% and 15%.
Consider `COc1cc2ncnc(Nc3ccc4nc(-c5ccccc5)[nH]c4c3)c2cc1OC.Cl`, for which the Inhibition in the assay with Plasmodium falciparum [1] came out at 92%; with Plasmodium falciparum [2], 32%; with HepG2, 15%.
For `O=C(CN(c1cccc(C(F)(F)F)c1)S(=O)(=O)c1ccc(Cl)cc1)NCCC(c1ccccc1)c1ccccc1` the same measures were 94%, 50% and 14%.
Regarding `CCOc1cc(NCCSCc2nc[nH]c2C)nc2ccccc12`, the values for the Inhibition in the assay with Plasmodium falciparum [1], in the assay with Plasmodium falciparum [2] and with HepG2 were 92%, 10% and 4%, respectively.
Regarding `Cc1cc(N[C@@H](Cc2ccccc2)C(=O)NCc2cccc(F)c2)nc(NCCc2cccs2)n1.O=C(O)C(F)(F)F`, the Inhibition in the assay with Plasmodium falciparum [1] came to 99%; in the assay with Plasmodium falciparum [2], 22%; with HepG2, 9%.
On to `COc1ccc(C(=O)C2CC2CN(C)CCC(O)c2ccc(Cl)c(Cl)c2)cc1` (stereo unspecified), for which the Inhibition with Plasmodium falciparum [1] is on record as 94%; in the assay on Plasmodium falciparum [2], 86%; with HepG2, 24%.
Turning to `COc1cc2c(Nc3cccc(NC(=O)c4ccccc4)c3)ncnc2cc1OCCCN1CCOCC1`, the Inhibition with Plasmodium falciparum [1] is recorded as 100%; with Plasmodium falciparum [2] it was 100%; with HepG2, 0%.
`O=C(O)C[C@H](NC(=O)[C@@H]1CCCN1C(=O)c1cccc(-c2ccc(Cl)c(Cl)c2)c1)C(=O)O`: the Inhibition is reported as 84% with Plasmodium falciparum [1], 0% in the assay on Plasmodium falciparum [2] and 0% in the assay with HepG2.
`Cc1ccc(NC(=O)c2cn(-c3ccccc3)nc2-c2ccc(F)cc2)cc1[N+](=O)[O-]`: the Inhibition in the assay on Plasmodium falciparum [1] was determined as 92%; with Plasmodium falciparum [2], 38%; in the assay with HepG2 it was 6%.
For `CC(C)c1ccc2oc(-c3ccc(NC(=O)c4ccc([N+](=O)[O-])o4)cc3)nc2c1` the same measures were 100%, 95% and 99%.
For `CN1CCN(c2cc(NC(=O)c3ccc(-c4ccc(Cl)cc4)cc3)ccc2Cl)CC1`, the Inhibition in the assay with Plasmodium falciparum [1] is given as 99%; in the assay on Plasmodium falciparum [2] it was 33%; in the assay with HepG2 it was 30%.
On the same counts, the results for `Nc1nc(F)nc2nc[nH]c12` are 89%, 25% and 78%.
For `Cl.Cn1c(=O)n(C)c2cc(CNCCNc3ccnc4cc(Cl)ccc34)ccc21` the same measures were 100%, 96% and 17%.
On the same counts, the results for `FC(F)(F)c1ccc2[nH]c(-c3cccc(-c4ccc(CNCCN5CCNCC5)cc4)c3)nc2c1.O=C(O)C(F)(F)F` are 96%, 0% and 17%.
Take `COc1ccc(CNC2CCN(C)CC2)cc1-c1ccc(S(=O)(=O)NC2CCC2)s1.O=C(O)C(F)(F)F`: the Inhibition with Plasmodium falciparum [1] came to 100%; in the assay with Plasmodium falciparum [2] it was 94%; with HepG2, 32%.
On the same counts, the results for `Cc1ccc(S(=O)(=O)N2CCN(C(=O)c3cc(-c4ccccc4)n[nH]3)CC2)cc1` are 91%, 88% and 0%.
For `CCOc1cc(C(=O)N[C@@H](Cc2ccccc2)[C@H](O)CNCc2cc(OC)cc(OC)c2)cc(N2CCCC2=O)c1.Cl`, the results for the Inhibition in the assay with Plasmodium falciparum [1], in the assay with Plasmodium falciparum [2] and in the assay with HepG2 were 94%, 63% and 0%, respectively.
As for `COc1ccc(NC(=O)c2ccc(Br)c(C)c2)cc1N1CCN(CCCCc2ccccc2)CC1.O=C(O)C(=O)O`, the Inhibition in the assay on Plasmodium falciparum [1] amounted to 88%; in the assay with Plasmodium falciparum [2] it was 17%; in the assay with HepG2, 29%.
For `COc1ccc(C=NN=c2cc[nH]c3ccccc23)c2ccccc12` the same measures were 100%, 98% and 27%.
On the same counts, the results for `CCOC(=O)CCCCCNC[C@H](O)c1ccccc1.Cl` are 98%, 0% and 2%.
For `Cc1cc(C(=O)Nc2ccc3c(c2)CCN3C2CCN(Cc3cccc4cc[nH]c34)C2)no1` (stereo unspecified) the same measures were 97%, 96% and 0%.
Regarding `C=C(F)c1sc(CNCCCNc2nc3ccccc3[nH]2)c(C)c1Br`, the Inhibition with Plasmodium falciparum [1] is given as 100%; with Plasmodium falciparum [2], 23%; in the assay on HepG2 it was 15%.
On the same counts, the results for `Cc1ccc(C)c(Cn2ccc3nc(Cl)nc(Cl)c32)c1` are 95%, 68% and 0%.
For `Cc1cc(C)cc(OCC(O)CN(Cc2cc(Cl)cc(Cl)c2)C(=O)Nc2ccc(Cl)cc2)c1` (stereo unspecified), the Inhibition with Plasmodium falciparum [1] came to 97%; with Plasmodium falciparum [2], 43%; in the assay on HepG2 it was 0%.
On the same counts, the results for `CCc1c(C)nc2nc(Cc3cccc(F)c3)nn2c1N1CCN(c2ccccn2)CC1` are 100%, 98% and 0%.
On the same counts, the results for `Cc1cc(F)ccc1-c1nc(N(C)CCN(C)C(=O)N(C)c2ccccc2)nc2c1ccc(=O)n2-c1c(F)cccc1F.O=C(O)C(F)(F)F` are 87%, 77% and 0%.
`COc1ccccc1C1CCN(C2CCC(NC(=O)/C=C/c3cc(F)cc(C(F)(F)F)c3)CC2)CC1` (stereo unspecified): the Inhibition in the assay on Plasmodium falciparum [1] is 98%; with Plasmodium falciparum [2], 57%; in the assay with HepG2, 92%.
Regarding `COc1ccc(CCOc2c(C)nc(N)nc2N)cc1OC.Cl`, the Inhibition is reported as 96% in the assay with Plasmodium falciparum [1], 22% with Plasmodium falciparum [2] and 66% in the assay on HepG2.
On the same counts, the results for `CC1CN(Cc2ccc(C#N)cc2)CCN1c1ccc(NC(=O)c2cccs2)cc1.O=C(O)C(F)(F)F` (stereo unspecified) are 93%, 89% and 8%.
On the same counts, the results for `Oc1ccc(Cl)cc1CN1CCC2(CCCN(CC3CCC3)C2)C1` (stereo unspecified) are 100%, 94% and 5%.
For `CC(C)(C)c1ccc(O)c(CNC2CCCCC2)c1.Cl` the same measures were 100%, 98% and 5%.
For `Cl.N=C(N)NN=Cc1c2ccccc2c(Cl)c2c(Cl)cccc12`, the Inhibition in the assay with Plasmodium falciparum [1] is listed as 91%; in the assay with Plasmodium falciparum [2], 72%; with HepG2, 71%.
For `O=C(/C=C/c1ccc(Cl)c(Cl)c1)NCCCCCN1CCCN(C(=O)Nc2ccc(Cl)c(Cl)c2)CC1`, the Inhibition in the assay on Plasmodium falciparum [1] turned out to be 100%; in the assay on Plasmodium falciparum [2] it was 2%; in the assay on HepG2, 55%.
`CNCCNCc1ccc(-c2ccc(-c3nc4cccc(C)c4[nH]3)cc2)cc1.O=C(O)C(F)(F)F`: the Inhibition in the assay with Plasmodium falciparum [1] is given as 96%; with Plasmodium falciparum [2] it was 79%; in the assay on HepG2, 19%.
